# A selection: hits, their analogues and other compounds. The true share with any hit is near 4.3%.
# FGF22 binding: shifts melting point of recombinant human FGF22; Q9HCT0; 1.5% of 340,000 active; recombinant FGF22 thermal shift, SYPRO orange fluorescence; percent of sucrose octasulfate shift, DMSO zero; activity (Tm shift, normalised), % at 9.99 µM; AID 651658;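 active = mean Tm shift, scaled 0 neutral to 100 positive control, at about 1.3% or above, every replicate too, limit read from the data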
# Target sequence (Q9HCT0 whole entry, looked up): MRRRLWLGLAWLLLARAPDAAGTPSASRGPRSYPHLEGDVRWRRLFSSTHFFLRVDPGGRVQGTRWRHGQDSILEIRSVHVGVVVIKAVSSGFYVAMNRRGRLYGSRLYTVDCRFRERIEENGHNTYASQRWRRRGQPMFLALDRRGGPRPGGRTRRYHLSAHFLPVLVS
# Wnt act: Wnt/beta-catenin pathway activation. activation, % at 9.35 µM. AID 743398. 1.2% of 300,000 active. Wnt/beta-catenin reporter cell assay, activator, plate reader; in the data active = activation above about 30%, passing the limit was not always enough;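 note: 0% = neutral control wells and 100% = positive control wells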
# SMARCA2 act: activators of SMARCA2 function. MG213 cells, MMTV-luciferase reporter, dexamethasone, overnight. activation, % at 9.1 µM. 1% of 370,000 active; in the data active = activation above about 7.8%;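 note: 0% = vehicle wells and 100% = reference activator wells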
# MLL AF4-AF9 inh: MLL-AF4/AF9 protein interaction inhibition | inhibition, % at 10 µM | P42568 | AlphaScreen, biotin-AF4 peptide binding to FLAG-AF9 | 0.47% of 350,000 active;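 active = every replicate reaching a set inhibition limit, whatever the replicate mean, cut at about 25% in these data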;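 note: 0% = plate neutral control median and 100% = total signal loss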
# esBAF inh: inhibitors of esBAF chromatin remodeling in mouse ES cells. Bmi1-luciferase knock-in reporter, 24 h; 100% = twice the neutral-well signal. reporter increase, % at 12.5 µM. 2% of 350,000 active; in the data active = activation above about 40%;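 note: 0% = median of the plate's neutral control wells and 100% = double that signal; a rise in the Bmi1 reporter signal indicates esBAF inhibition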
# MITF TRPM1 HTS: MITF TRPM1 promoter activation in melanoma cells | SK-MEL-5 TRPM1-promoter luciferase, 24 h; % of positive control, neutral wells = 0 | activation, % at 12.5 µM | 0.75% of 300,000 active | AID 588334;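 active = mean activation of at least 80% with every replicate also reaching 80%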;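 note: 0% = neutral control wells and 100% = parthenolide positive control wells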
# An asterisk follows results filed as active; ? = inconclusive; · = no result shown.
SMILES,FGF22 binding,Wnt act,SMARCA2 act,MLL AF4-AF9 inh,esBAF inh,MITF TRPM1 HTS
CN(CC(=O)NCCN1CCOCC1)S(=O)(=O)c1ccc(Cl)cc1,43.1*,-5.2,-4.7,-16.5,-1.1,9.2
CC(=O)N1[C@@H]2c3ccc(C4=CCCC4)c(=O)n3C[C@H]1[C@H](CO)[C@H]2C(=O)NC1CCC1,·,·,·,-1.6,6.5,·
Cc1ccc([N+](=O)[O-])cc1CN1CCN(c2ncc(Cc3ccccc3)cn2)CC1,43.2*,-2.6,-9.4,-4.0,·,·
COc1c(C(=O)Nc2nnc(C3CC3)s2)csc1Cl,0.0,23.6,4.5,-3.7,47.7*,35.5
CCOc1cc(CCNC(=O)c2cc(-c3ccccc3)c(N3CCOCC3)s2)ccc1OC,·,·,-3.4,·,·,·
Nc1ccccc1C(=O)N/N=C1/C2CN3CCN(C2)CC1(Cc1ccccc1)C3,0.0,2.3,7.2,1.3,·,14.2
COc1ccc(-c2ccc3ccccc3n2)cc1OC,0.0,31.4*,6.0,-5.5,·,99.7*
Cc1cc(/C=C(\C#N)C(=O)NC2CC2)c(C)[nH]1,·,?,3.1,·,·,93.6*
CCN(CC)C(=S)SCC(=O)Nc1ccc(F)cc1,·,·,-1.7,·,·,6.1
CCOC(=O)c1ccc(N2Cc3ccccc3C2=NC(=O)c2ccncc2)cc1,0.0,46.3*,7.6,?,·,102.2*
CNC[C@@H]1OCCCC[C@H](C)Oc2ccc(NS(=O)(=O)c3ccc(C)cc3)cc2C(=O)N([C@H](C)CO)C[C@H]1C,0.0,·,·,-3.9,54.8*,·
COc1cccc(-c2nnc(NC(=O)c3ccco3)s2)c1,-0.2,35.4*,4.3,-3.7,12.1,57.9
O=C(NCc1ccccc1)[C@@H]1[C@@H](CO)[C@@H]2Cn3c(cccc3=O)[C@H]1N2C(=O)c1cnccn1,·,·,·,-6.7,·,·
Cc1noc(C)c1S(=O)(=O)Nc1ccc2c(c1)C(=O)N([C@H](C)CO)C[C@H](C)[C@H](CN(C)C(=O)Nc1ccc(F)cc1)OCCCC[C@H](C)O2,-0.5,·,·,2.1,7.6,·
C[C@@H]1CCCCO[C@H](CN(C)Cc2ccc(Cl)c(Cl)c2)[C@@H](C)CN([C@@H](C)CO)C(=O)c2cc(NS(=O)(=O)c3cn(C)cn3)ccc2O1,-0.1,·,·,7.7,-6.0,·
COc1cccc(/C=N/NC(=O)C(=O)N/N=C/c2cccc(OC)c2OC)c1OC,0.0,-1.7,0.4,0.0,·,-0.8
CS(=O)(=O)Nc1ccc2c(c1)[C@@H]1C[C@@H](CC(=O)NCc3ccc(Cl)cc3)O[C@@H](CO)[C@@H]1O2,-0.2,·,·,-6.8,-0.8,·
C/C=C/c1cnc2c(c1)C(=O)N([C@H](C)CO)C[C@H](C)[C@H](CN(C)C(=O)c1cccnc1)O2,-0.1,·,·,-6.0,-15.0,·
O=C1N=C(N2CCOCC2)S/C1=C\c1cccs1,0.5,4.9,5.6,1.7,11.0,15.5
O=C(C1CCOCC1)N1CC(=O)N2[C@H](C1)[C@H](c1ccc(C#Cc3cccc(F)c3)cc1)[C@@H]2CO,-0.6,·,·,-1.3,·,·
Cc1cccc(NC(=O)c2n[nH]c([N+](=O)[O-])c2Br)c1C,0.0,44.5*,1.1,-8.1,12.8,78.9
CC(=O)Nc1ccc(-c2nc(C)c(C(C)=O)n2O)cc1,0.6,-3.6,-3.2,5.5,-3.5,0.2
CCCC#Cc1ccc2c(c1)O[C@@H](CN(C)C(=O)Nc1ccccc1F)[C@@H](C)CN([C@H](C)CO)S2(=O)=O,0.7,·,·,5.7,-2.2,·
COc1ccc(S(=O)(=O)Nc2ccc3c(c2)C(=O)N([C@H](C)CO)C[C@@H](C)[C@H](CN(C)S(=O)(=O)c2ccc(Cl)cc2)OCCCC[C@H](C)O3)cc1,22.7*,·,·,-0.3,0.2,·
CN(C(=S)NCCN1CCOCC1)C(c1ccccc1)c1ccccc1,-0.1,41.8*,-2.9,2.7,·,-4.7
SMILES,FGF22 binding,Wnt act,SMARCA2 act,MLL AF4-AF9 inh,esBAF inh,MITF TRPM1 HTS
COc1ccc(-c2nnc(NC(=O)c3ccco3)s2)cc1,0.3,12.5,2.6,-6.9,16.3,32.1
COc1ccc2c(c1)CC/C(=C\c1ccc(OC)c(Cn3cccn3)c1)C2=O,·,·,-1.1,·,86.8*,·
CC(=O)Nc1ccc(Nc2nccc(C)n2)cc1,0.0,0.0,-0.1,-0.5,18.1,·
COc1ccc(NC(=O)c2ccc3snnc3c2)cc1,·,·,4.1,·,56.4*,61.8
O=[N+]([O-])c1cccnc1NCCNc1ncc(C(F)(F)F)cc1Cl,·,·,6.3,·,47.8*,101.3*
CC1CN(C(=S)SCCN2Cc3ccccc3C2=O)CC(C)O1 (stereo unspecified),0.0,-1.0,-0.3,3.3,·,1.2
O=C(c1ccc2c3n(nc2c1)-c1ccc(Cl)cc1CO3)N1CCCCC1,-0.3,?,7.4,1.6,47.4*,102.6*
Cc1ccc(Oc2ccc(NC(=O)c3ccco3)cc2)cc1,·,26.4,0.2,·,13.6,43.1
O=C(Nc1ccc(O)cc1)c1ccc(C(=O)c2ccccc2)o1,·,·,1.0,·,25.4,·
O=C(CCCOc1ccc(Cl)cc1)Nc1cccc(C(=O)O)c1,·,56.3*,2.6,0.4,1.4,-2.5
CC(=O)NC1C(c2nc3ccccc3s2)=C(c2ccccc2)C(=O)N1c1ccc(C)cc1 (stereo unspecified),·,32.5*,-1.0,·,21.2,·
CCOC(=O)/C(C#N)=C/c1ccc(-c2ccsc2C(=O)OC)o1,·,-3.2,0.2,·,54.2*,·
C[C@H]1CN([C@@H](C)CO)C(=O)c2cc(NC(=O)Nc3ccc(F)cc3)ccc2O[C@@H]1CN(C)S(=O)(=O)c1ccccc1,-0.1,·,·,-5.0,-2.8,·
Cc1ccnc(SCC(=O)c2ccc(Br)s2)n1,0.3,·,1.8,-2.7,-1.3,41.7
C/C(=N\NC(=O)c1ccccn1)C12CC3CC(CC(C3)C1)C2,·,1.7,5.2,·,49.5*,51.6
C[C@@H]1CN([C@H](C)CO)C(=O)c2cc(NC(=O)c3ccccc3)ccc2O[C@@H](C)CCCCO[C@H]1CN(C)C(=O)CCC(F)(F)F,-0.1,·,·,-10.5,2.6,·
COc1cc2cc(C(c3nnnn3C(C)(C)C)N3CCc4ccccc4C3)c(=O)[nH]c2cc1OC (stereo unspecified),·,34.4*,2.9,·,-1.7,-14.0
COc1cc(/C=N/N(C)C)ccc1OC(=O)c1ccco1,0.1,0.9,0.0,10.1,·,-2.4
Cc1cc(NC(=O)c2noc3c2CCc2ccccc2-3)no1,-0.1,10.3,0.5,1.2,40.0,25.1
Cc1onc(-c2ccccc2)c1C(=O)NC1CCC(C)CC1 (stereo unspecified),-0.1,444.0*,-1.8,-0.1,-1.2,6.1
CNC[C@@H]1Oc2ccc(NS(=O)(=O)c3ccc(F)cc3)cc2CC(=O)N([C@@H](C)CO)C[C@@H]1C,0.1,·,·,-18.3,-7.7,·
Cc1cc(NC(=O)Cc2cn(C)c3ccccc23)ccc1Nc1cccnc1,-0.5,-4.1,3.4,·,·,·
COc1ccc(Nc2nc(Cl)nc(Nc3ccc(OC)cc3)n2)cc1,42.9*,-1.5,1.0,0.5,·,5.6
